This note sets out measurements from PubChem BioAssay AID376 (PDSP, 2006).

SMILES strings stand for the structures. Several values for one entry are separate records, joined by “and”; a condition that tells them apart may be missing. Identical values can stand only once. Among all 2,000 compounds or so, about 250 (12%) were called active. Cut-off read from the data, not from the text of the source: active = hERG blockade below about -20% or above about 20%; inactive = in between. Shown is part of a subset that was picked to be rich in actives.

The target of this assay is Voltage-gated inwardly rectifying potassium channel KCNH2 (Homo sapiens) (UniProt Q12809). The assay is described as follows: modulators of KCNH2 ion channel function, cellular (AID 376).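 Note: 0% = buffer alone and 100% = reference blocker.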 Particulars: hERG-expressing cells, channel activity single-concentration screen; concentration not given here. For orientation: The hERG channel carries a current that helps repolarise heart muscle cells.
Sequence of Voltage-gated inwardly rectifying potassium channel KCNH2 (Homo sapiens) (Q12809 whole entry, looked up): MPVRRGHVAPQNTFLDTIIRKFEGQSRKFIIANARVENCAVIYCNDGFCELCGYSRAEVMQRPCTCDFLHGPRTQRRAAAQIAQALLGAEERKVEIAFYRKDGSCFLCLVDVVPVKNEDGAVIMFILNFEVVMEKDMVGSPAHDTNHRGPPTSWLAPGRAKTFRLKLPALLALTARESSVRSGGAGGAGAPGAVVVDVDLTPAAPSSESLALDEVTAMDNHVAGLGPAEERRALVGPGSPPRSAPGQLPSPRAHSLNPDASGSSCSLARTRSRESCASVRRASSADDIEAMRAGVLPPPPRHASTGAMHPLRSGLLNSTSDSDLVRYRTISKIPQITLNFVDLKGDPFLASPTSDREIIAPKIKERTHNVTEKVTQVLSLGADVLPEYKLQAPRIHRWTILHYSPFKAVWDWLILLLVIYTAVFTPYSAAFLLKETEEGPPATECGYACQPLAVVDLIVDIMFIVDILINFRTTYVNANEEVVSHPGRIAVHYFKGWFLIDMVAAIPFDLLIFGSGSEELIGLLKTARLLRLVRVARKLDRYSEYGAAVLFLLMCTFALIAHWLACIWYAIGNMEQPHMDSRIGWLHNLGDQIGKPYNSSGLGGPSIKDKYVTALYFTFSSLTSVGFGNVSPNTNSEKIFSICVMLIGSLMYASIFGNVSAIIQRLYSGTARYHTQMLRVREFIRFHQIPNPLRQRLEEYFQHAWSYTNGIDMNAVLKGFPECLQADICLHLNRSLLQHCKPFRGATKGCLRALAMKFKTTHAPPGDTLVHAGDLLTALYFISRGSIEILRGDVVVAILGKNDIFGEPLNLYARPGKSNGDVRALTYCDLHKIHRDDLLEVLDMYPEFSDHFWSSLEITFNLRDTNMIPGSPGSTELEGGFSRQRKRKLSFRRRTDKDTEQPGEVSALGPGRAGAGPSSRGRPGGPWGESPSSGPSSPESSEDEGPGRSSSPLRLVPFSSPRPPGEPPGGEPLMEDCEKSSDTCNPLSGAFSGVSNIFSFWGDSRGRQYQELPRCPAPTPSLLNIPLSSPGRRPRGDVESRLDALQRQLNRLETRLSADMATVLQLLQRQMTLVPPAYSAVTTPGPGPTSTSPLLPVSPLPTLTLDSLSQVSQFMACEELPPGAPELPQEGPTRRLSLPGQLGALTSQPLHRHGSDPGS
On to `NC(N)=NC(CC(=O)O)c1ccccc1` (centres undefined), for which the hERG blockade was 10.4% (inactive). For `Cc1cccc(Cl)c1NCC(O)CN1CCN(C)CC1` (centres undefined) the value was -2.1% (inactive).

For `Clc1ccc(-c2noc(CN3CCCCC3)n2)cc1`, the hERG blockade was -11.3% (inactive). For `COc1cc2c(cc1OC)C(CCN)=NCC2` the value was 26.9% (active); for `CN1CCCC1c1cccnc1.O=C(O)c1ccccc1O.O=C([OH2+])c1ccccc1O.O=C([OH2+])c1ccccc1O.[Mn+2]` (centres undefined), 13.4% (inactive); for `O=C(O)c1ccc(C(=O)c2ccccc2C(=O)O)cc1C(=O)O`, 1.52% (inactive). The same measure for `CN(C)CCCNc1cc(O)c2c(c1O)C(=O)c1ccccc1C2=O`: 42.1% (active); for `OCCSCc1ccccc1`: -16.1% (inactive).

Regarding `NS(=O)(=O)c1ccc(N=Nc2nc3[nH]cnc(=S)c3[nH]2)cc1`, the hERG blockade was -16.4% (inactive). The same measure for `N=C(N)SC(c1ccccc1)c1ccccc1`: 22.5% (active); for `Nc1cc(S(=O)(=O)O)cc2ccc(S(=O)(=O)O)cc12`: -2.77% (inactive). `Cc1ccc(S(=O)(=O)OC2CC(C(C)(C)C)CCC2c2ccccc2)cc1` (centres undefined): the hERG blockade is 2.36% (inactive). For `S=c1nc[nH]c2c1ncn2Cc1ccco1` the value was -15.9% (inactive); for `CC(CCC(C)=NO)=NO`, -14.3% (inactive); for `Cc1ccc(S(=O)(=O)Oc2cc(N)c3c(n2)CCC3)cc1`, -21.4% (active). For `Cc1ccc(CN2CCN(Cc3ccc(C)o3)C(C)C2)o1` (centres undefined) the value was 0.417% (inactive); for `Cn1c(=O)c2[nH]c(CCCCC(=O)O)nc2n(C)c1=O`, -14.9% (inactive). For `CN1CCC(CN2c3ccccc3Sc3ccccc32)C1` (centres undefined), the hERG blockade was 42.9% (active). For `O=C(O)Cc1cc(Cl)ccc1O` the value was -4.5% (inactive). The same measure for `NC(CC(=O)Nc1cc(C(F)(F)F)ccc1Cl)=NO`: 15.2% (inactive); for `OC(c1cc(C23CC4CCC2CC(C4)C3)nc2c(Cl)cc(Cl)cc12)C1CCCCN1` (centres undefined): -0.23% (inactive); for `COc1ccc2ccccc2c1C=CC(=O)c1ccccc1`: -1.69% (inactive). For `C[N+]1(CCCC[N+]2(C)CCCCCCC2)CCCCCCC1` the value was 13.6% (inactive); for `c1ccc(C(CCN2CC3CCC(CC3)C2)c2ccccc2)cc1`, 56.9% (active); for `CC1CC(C)(C)CC(OCCN2CCCCC2)(c2ccccc2)C1` (centres undefined), 21.3% (active). Regarding `Cc1cc(C(C)(C)C)c(OCCCN2CCOCC2)c(C(C)(C)C)c1`, the hERG blockade was 20.8% (active). For `CC(=NCC(=O)O)c1ccccc1` the value was -2.03% (inactive); for `O=C(O)C(Cc1ccccc1)Cc1ccccc1`, -4.1% (inactive).

Turning to `O=C(O)CSCCc1ccccc1`, the hERG blockade is 5.62% (inactive). For `CN1CCN(CCCN2c3ccccc3Sc3ccc(C(F)(F)F)cc32)CC1` the value was 29.9% (active). For `O=[N+]([O-])c1ccc(Cl)c(CNc2ncnc3c2ncn3C2CCCCO2)c1` (centres undefined) the value was 7.11% (inactive). The same measure for `COC(=O)c1ccc(CCc2cc(O)ccc2O)cc1`: 11.9% (inactive); for `N=C(N)SCCON1C(=O)c2ccccc2C1=O`: -2.21% (inactive). With `CN(C)CCC(=O)C1(O)CCC2C3CC=C4CC(O)CCC4(C)C3CCC21C` (centres undefined), the hERG blockade is 2.46% (inactive). With `NC(N)=NC(N)=Nc1c(F)c(F)c(F)c(F)c1F`, the hERG blockade was -23.3% (active). The same measure for `CC1=NC(C)(COC(=O)C2(C)NC(C)(CO)CO2)COC1=O` (centres undefined): -5.89% (inactive); for `O=S(=O)(O)c1cc(S(=O)(=O)O)c2c(N=Nc3cccc4ccccc34)c(O)ccc2c1`: 14.2% (inactive).

As to `O=C1C2C3C=CC(C2C(=O)N1CN1CCSCC1)C1C2C(=O)N(CN4CCSCC4)C(=O)C2C31` (centres undefined), the hERG blockade was 7.62% (inactive). The same measure for `CCCCSCc1nc2nc(Cl)c(Cl)nc2[nH]1`: -33.6% (active); for `CC(C(=O)c1ccccc1)C(c1ccccc1)N1CCOCC1` (centres undefined): -13.1% (inactive); for `CC(C)(COC1CC2CCC1(C)C2(C)C)[N+](=O)[O-]` (centres undefined): -4.38% (inactive). For `N#Cc1c(NC(=O)C(F)(F)F)sc2c3c(=O)c4ccccc4c(=O)c=3oc3ccccc3c12` the value was 59% (active); for `O=C1c2ccccc2C(=O)c2c(Nc3ccc4c5c(cccc35)C(=O)c3ccccc3-4)cccc21`, -13.6% (inactive); for `C(=NNc1nnc2c(n1)[nH]c1ccccc12)c1cccnc1`, 9.9% (inactive). For `CN(C)Cc1cc(C(F)(F)F)ccc1C(O)(c1ccccc1)c1ccccc1` the value was 21.7% (active).

As for `Nc1nc(SCC(=O)O)[nH]c(=O)c1N`, the hERG blockade was 5.23% (inactive). With `BrC(c1cccc2ccccc12)c1cccc2ccccc12`, the hERG blockade was -6.84% (inactive). For the molecule `Oc1c(C(Nc2ccccn2)c2ccccc2)ccc2cccnc12` (centres undefined), the hERG blockade was 12.1% (inactive).

Turning to `NCc1nnn(Cc2ccccc2)c1N`, the hERG blockade was 0.879% (inactive). With `Cc1ccc(S(=O)(=O)Nc2cc(=O)[nH]c3c2CCC3)cc1`, the hERG blockade was 15.4% (inactive). For `c1nc(NCCc2cnc[nH]2)c2[nH]cnc2n1` the value was -31% (active); for `CCCC(Sc1nc(N)nc2nc[nH]c12)C(=O)O` (centres undefined), 2.81% (inactive); for `NCC1OC(n2cnc3c(=O)[nH]c(N)nc32)C(O)C1O` (centres undefined), 5.66% (inactive). Regarding `CC(C[n+]1ccccc1)=NN=C(N)N`, the hERG blockade is 12.9% (inactive).

For the molecule `Cc1cc(Cl)nc(NC(=O)CSc2ccc(Cl)cc2)n1`, the hERG blockade was -7.4% (inactive). For `O=C(CSC1=NCCN1)Nc1ccccc1`, the hERG blockade was 8.84% (inactive). `N=C(N)SCCc1ccccn1`: the hERG blockade is -2.29% (inactive) and 1.24% (inactive).

Take `O=C(O)c1cncc(C(=O)O)c1`: the hERG blockade is 3.7% (inactive). The same measure for `Nc1ccc(S(=O)(=[OH+])[NH2+]c2ncccn2)cc1.[Ag+]`: 89.5% (active). For `NNC(=O)CCSc1ccccc1` the value was 3.37% (inactive); for `O=C(O)CSC1=NCCN1`, -1.36% (inactive). The same measure for `C=C(C)CNCCN`: -5.55% (inactive); for `Nc1ccc(N=Nc2c(S(=O)(=O)O)cc3ccccc3c2S(=O)(=O)O)cc1`: 5.01% (inactive); for `NC(=O)CC=CCC(N)=O`: 1.92% (inactive). In the case of `CCc1ccc2c(c1)N(CC(C)CN(C)C)c1ccccc1S2` (centres undefined), the hERG blockade is 25.4% (active). Take `FC(F)(F)c1nc2nc(Cl)c(Cl)nc2n1CCCN1CCOCC1`: the hERG blockade was -9.32% (inactive). For `Nc1ccn(C2OC(COP(=O)(O)O)C(O)C2O)c(=O)n1` (centres undefined) the value was -9.61% (inactive); for `O=C(CCN1CCOCC1)Nc1ccc(F)cc1F`, 4.1% (inactive); for `CC1(CO)C(O)CCC2(C)C1CCC1CC3CC12CCC3(O)COC(=O)CN` (centres undefined), 14.2% (inactive).

In the case of `CN(C)S(=O)(=O)Nc1ccccn1`, the hERG blockade is 4.55% (inactive). Turning to `S=C(Nc1ccc2cn[nH]c2c1)Nc1ccc2cn[nH]c2c1`, the hERG blockade is -19.3% (inactive). The same measure for `CN(C)CC1CCC2=C(C1=O)C(c1ccc(Cl)c(Cl)c1)C1=C(CCC(CN(C)C)C1=O)O2` (centres undefined): 24.7% (active). For `CC(C)(CO)N1CCN(C(=S)Nc2ccccc2)CC1` the value was 0.768% (inactive); for `O=C(O)C1C2CC3C(OC(=O)C31)C2Br` (centres undefined), 2.45% (inactive). For `COc1cc2c(cc1O)C(c1cc(O)c(O)c(OC)c1)C(O)(C(=O)O)C(CO)C2O` (centres undefined) the value was -2.14% (inactive); for `OCCSCc1cc(Cl)cc(Cl)c1O`, 6.93% (inactive).

`NC(CSCc1ccc(I)cc1)C(=O)O` (centres undefined): the hERG blockade was 8.02% (inactive).

As for `C[N+](C)(C)CC(=O)NN=Cc1ccncc1`, the hERG blockade was -9.76% (inactive).

For the molecule `c1ccc([P+](CC[P+](c2ccccc2)(c2ccccc2)c2ccccc2)(c2ccccc2)c2ccccc2)cc1`, the hERG blockade is 11.7% (inactive).

As for `NCCNCC1CCNCC1`, the hERG blockade was -1.79% (inactive). The same measure for `N#CC(=NCCO)C1=C(O)c2ccccc2C1=O`: -3.02% (inactive); for `O=[N+]([O-])c1ccc2c(c1)Cc1cc(N=Cc3ccc4c(c3)OCO4)ccc1-2`: -2.54% (inactive).

`Oc1ccccc1CNCc1ccccc1O`: the hERG blockade was 23.5% (active). As for `Cc1cc(=O)[nH]c(N=C(N)Nc2ccc(Cl)cc2)n1`, the hERG blockade is -17.7% (inactive). The same measure for `O=C(O)c1cc(C(=O)C(=O)c2cc(C(=O)O)c(O)c3ccccc23)c2ccccc2c1O`: 18.7% (inactive). As to `O=[N+]([O-])c1ccc2c(c1)c(S(=O)(=O)O)cc1nonc12`, the hERG blockade was -6.88% (inactive). For `O=C(O)c1ccc([N+]2=Cn3c(nc4ccccc43)C2)cc1` the value was 6.37% (inactive); for `CC(=NNS(=O)(=O)c1ccc(C)cc1)P(=O)(O)O`, 15.5% (inactive); for `OCCCN=C1CCCCC1`, 13.3% (inactive). For `CC1CCN(CC(=O)N2c3ccccc3Sc3cc4ccccc4cc32)CC1` the value was 14% (inactive); for `CC(=O)NC(Cc1ccc(O)cc1)C(=O)O` (centres undefined), -8.5% (inactive); for `N=Nc1c(OC(=O)Nc2cccc(Cl)c2)[nH]c2ccccc12`, 1.43% (inactive).

With `c1ccc2nc(CCC3CCCCN3)ccc2c1` (centres undefined), the hERG blockade is -2.95% (inactive). Consider `OCCn1cnc2c(SCc3ccccc3)ncnc21`, for which the hERG blockade was -7.5% (inactive).

As to `N=C1C(O)C2(I)c3ccccc3N3C(=N)C(O)C4c5ccccc5N1C4C32` (centres undefined), the hERG blockade was 35.8% (active).

In the case of `O=C(O)C(Sc1ccc(Cl)cc1)Sc1ccc(Cl)cc1`, the hERG blockade was -7.17% (inactive). For `Nc1nc(N)[n+]([O-])c(N)c1NCO` the value was -6.48% (inactive). The same measure for `C(=Nc1ccc2c(c1)Cc1ccccc1-2)c1ccccn1`: -16.5% (inactive); for `Cc1cc2cc3c(=O)[nH]c(=O)[nH]c3nc2cc1C`: -26% (active).
